# Rab9 prom act = activates the Rab9 promoter | Huh7 Rab9 promoter-luciferase reporter, luminescence, 24 h | Potency, µM (doses to about 9.22 µM), inactives show at the top dose activation, negative = inhibition, hits mostly activators | hit rate 2.8% among 320,000 | AID 485297; note: % of control where 0% means no effect; nearly all actives have a fitted effect of over 60% in size
#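 Luciferase signal after 10 min detection reagent at ambient indicates Rab9 promoter upregulation; stably transfected Huh7 cells were treated 24 h with compound in DMSO at 37 °C, 5% CO2.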
# FLuc modulator = firefly luciferase modulation, counter-screen for miR-21 project. P08659. Potency, µM (top dose mostly 57.5 µM), inactives show at the top dose activity change, negative = inhibition, hits mostly inhibitors. hit rate 6.9% among 360,000. purified FLuc, Km substrates, luminescence inhibition;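 note: plate controls were vehicle for no effect and reference inhibitor for full effect; nearly all actives have a fitted effect of over 55% in size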
# Target sequence (P08659 whole entry, looked up): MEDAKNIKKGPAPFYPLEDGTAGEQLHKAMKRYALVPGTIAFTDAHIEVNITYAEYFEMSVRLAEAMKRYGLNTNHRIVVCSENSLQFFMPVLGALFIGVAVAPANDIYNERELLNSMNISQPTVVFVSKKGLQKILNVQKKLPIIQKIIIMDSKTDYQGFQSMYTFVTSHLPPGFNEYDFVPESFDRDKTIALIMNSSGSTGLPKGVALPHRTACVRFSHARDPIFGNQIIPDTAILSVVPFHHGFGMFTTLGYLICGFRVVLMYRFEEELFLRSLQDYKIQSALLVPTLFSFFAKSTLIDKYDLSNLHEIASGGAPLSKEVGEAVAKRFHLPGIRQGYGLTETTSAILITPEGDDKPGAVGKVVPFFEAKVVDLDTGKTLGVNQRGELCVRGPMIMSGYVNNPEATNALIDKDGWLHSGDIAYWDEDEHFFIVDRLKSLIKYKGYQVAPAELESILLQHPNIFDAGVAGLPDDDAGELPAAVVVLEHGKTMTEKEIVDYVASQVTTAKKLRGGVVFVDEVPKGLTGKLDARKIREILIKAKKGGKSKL
#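 Biochemical qHTS of compounds, final roughly 60 µM downward over six points, against 10 nM purified firefly luciferase using Km concentrations of substrates (10 uM D-luciferin, 10 uM ATP) in Tris acetate pH 7.5 buffer; luminescence output.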
# KinaseGlo FLuc = counter-screen: inhibitors of Kinase-Glo firefly luciferase; Kinase-Glo luciferase, ATP luminescence, 8 min; Potency, µM (top dose mostly 38.3 µM), for the others: top-dose activity change, negative = inhibition, actives largely listed as inhibitors; hit rate 0.28% among 200,000; AID 1379; note: % is set by controls: 0 for no effect and ±100 for the full control effect; nearly all actives have a fitted effect of over 60% in size
#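 Substrate mix (final 50 mM imidazole pH 7.2, 50 mM KCl, 7 mM MgCl2, 10 uM ATP, 0.01% Tween 20, 0.05% BSA) plus pin-tool compound, then Kinase-Glo detection mix; 8 min ambient, luminescence read.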
# ELG1 genotoxic = induces genotoxicity in HEK293T cells with luciferase-tagged ELG1; AID 504466; HEK293T ELG1-luciferase reporter, luminescence, 16 h; Potency, µM (titrated, usually from 46 µM), for inactives: top-dose activity change, positive = activation, usual class: activators; hit rate 1.3% among 330,000; note: % of control where 0% means no effect; nearly all actives have a fitted effect of over 60% in size
#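 DMSO vehicle served as control against compound-treated ELG1-luciferase HEK293T cells; exposure lasted 16 hr at 37 °C and 5% CO2, followed by ONE-Glo luminescence detection after 30 min.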
# SMN2 splice up = SMN2 splice variant enhancement; hit rate 2.8% among 210,000; Potency, µM (titrated, usually from 46.1 µM), inactives show top-dose activity change, positive = activation, usual class: activators; HEK293 SMN2-luciferase splicing reporter, luminescence, 30-36 h; note: % of control where 0% means no effect; nearly all actives have a fitted effect of over 55% in size
#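 HEK293 cells carry an SMN2 minigene-luciferase reporter in which exon 7 inclusion puts luciferase in frame. Cells were seeded at 2000 cells/well, attached for 10-12 hours, then exposed to compounds for 30-36 hours at 37C before ONE-Glo luminescence.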
# NPC1 promoter act = activators of NPC1 promoter | Huh7 NPC1 promoter luciferase reporter, 24 h | hit rate 2.4% among 320,000 | Potency, µM (highest dose often 9.22 µM), for the others: at the top dose activation, usual class: activators; note: % of control where 0% means no effect; nearly all actives have a fitted effect of over 60% in size
#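 Luminescence from an NPC1 promoter-driven luciferase reporter in stably transfected Huh7 cells was measured after 24 h compound treatment at 37 °C, followed by 10 min ambient incubation with luciferase detection reagent.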
# * hit, by the source's call; ? = inconclusive; · = no result given; [ ] = dose if it differs, or a comment. Compounds with a hit are over-represented: about 7.3% of the library has one in this group of screens. Calls come from the whole dose curve; as a rule, active = well fitted curve in the direction sought with a large enough effect; inconclusive = small, poorly fitted or top-dose-only effect, or another doubt; inactive = no such curve, though single readings can be large; an effect the other way counts as inactive or inconclusive. Potency is the fitted concentration of half-maximal effect.
SMILES,Rab9 prom act,FLuc modulator,KinaseGlo FLuc,ELG1 genotoxic,SMN2 splice up,NPC1 promoter act
Cc1c(C(=O)NCC2CCCO2)oc2ccc(S(=O)(=O)N3CCCCC3)cc12 (stereo not drawn),-5%,5%,-2%,-3%,-13%,-2%
CCc1ccc(NC(=O)CCn2c(-c3ccc(OC)cc3)cc(C(C)=O)c2C)cc1,·,-1%,·,·,·,·
Cc1ccc(N2NC(=O)/C(=C/c3ccc(-c4ccc(Cl)c(C(=O)O)c4)o3)C2=O)cc1,-3%,11µM*,-2%,0%,9%,0%
COCCn1c(C)cc(C(=O)CN2CCCCC2)c1C,-3%,2%,0%,6%,11%,2%
CCN(c1cc(C)cc(C)c1)S(=O)(=O)c1nnc(NC(=O)C2CCCCC2)s1,·,-1%,·,·,·,·
CCC(=O)Oc1ccc2c(c1)O/C(=C\c1ccco1)C2=O,12%,3.4µM*,·,9%,·,1%
O=C(c1ccccc1)c1ccc(N2CCNCC2)cc1,28%,?,-1%,?,10%,16%
O=C(CCN1CCCCC1)c1csc2ccccc12,·,·,0%[7.66 µM],·,4%[9.22 µM],·
CN(C)c1ccc(/C=N/NC(=O)CCC(=O)NCc2ccccc2)cc1,2%,?,1%,-1%,8%,0%
CCn1c(=NC(=O)c2ccco2)sc2cccc(F)c21,10%,17µM*,3%,15µM*,16µM*,5%
N/C(=N\OC(=O)c1ccco1)c1cccc([N+](=O)[O-])c1,17%,24µM*,-6%,?,·,21%
CCC(C)Nc1ncnc2c1cnn2-c1ccc(F)cc1 (stereo not drawn),·,6.7µM*,·,·,·,·
Nc1ccc(C(=O)N/N=C/c2cn(Cc3ccccc3)c3ccccc23)cc1,-5%,17µM*,·,0%,·,-3%
CC(=C/c1ccccc1)/C=N/NC(=O)c1ccccn1,0.45µM*,0.6µM*,·,?,·,0.45µM*
Nc1nc2sc3c(c2c(=O)s1)CCCC3,?,11µM*,-1%,16µM*,?,29%
NC(=O)c1ccccc1NC(=O)/C=C/c1ccc(Cl)cc1,2.5µM*,1.7µM*,-10%,3.7µM*,13µM*,1.8µM*
O=C(Nc1ccc2c(c1)OCO2)c1cnc(Cl)c(Cl)c1,3.5µM*,7.6µM*,·,17%,·,?
O=C(N/N=C/c1cc(Br)c(O)c(Br)c1)c1cc2c(ccc3ccccc32)o1,0%,3µM*,·,-1%,·,1%
S=C(Nc1ccc(Cl)cc1)c1nc2ccccc2[nH]1,1.8µM*,3.8µM*,-9%,10%,14µM*,3.2µM*
COc1ccc(OC)c(CC2C(=O)Nc3ccc(Br)cc32)c1 (stereo not drawn),·,-6%,·,·,·,·
COCC(C)Nc1ncnc2c1cnn2-c1ccc(Cl)cc1 (stereo not drawn),0.5µM*,2.4µM*,·,·,·,0.71µM*
O=[N+]([O-])c1ccc(Nc2nc3ccccc3s2)cc1,·,·,1%[7.66 µM],·,-7%[9.22 µM],·
O=C(COC(=O)c1ccco1)Nc1nc2c(F)c(F)c(F)cc2s1,-4%,1%,·,0%,·,2%
CCOc1ccccc1/C=C(\C#N)C(N)=O,·,·,-1%[7.66 µM],·,-7%[9.22 µM],·
O=C(Nc1cnc2ccccc2c1)c1cccnc1,2.2µM*,11µM*,16%,4.6µM*,13µM*,3.2µM*
SMILES,Rab9 prom act,FLuc modulator,KinaseGlo FLuc,ELG1 genotoxic,SMN2 splice up,NPC1 promoter act
CCOC(=O)c1cc(-c2ccccc2)n(CC(=O)NC2CCC(C)CC2)c1C (stereo not drawn),·,-2%,·,·,·,·
CCOC(=O)c1sc(NC(=O)Nc2ccc(F)cc2)nc1C,1.3µM*,1.5µM*,-2%,?,1.3µM*,1.6µM*
Cc1cnc(NC(=O)CCN2C(=O)C3CCCCC3C2=O)s1 (stereo not drawn),11%,-1%,2%,0%,20%,1%
CCOC(=O)c1ccc(NC(=O)c2noc3c2CCCC3)cc1,·,8.5µM*,·,·,·,·
c1ccc(-c2nn3c(Cn4nnc5ccccc54)nnc3s2)cc1,0%,-14%,0%,11%,6%,0%
COc1ccc2nc(-c3cccc(N)c3)[nH]c2c1,2.5µM*,2.4µM*,13µM*,?,·,1.6µM*
CSc1ccc(NC(=O)Nc2cccn(Cc3ccccc3)c2=O)cc1,-4%,11µM*,1%,14%,·,-5%
CC(=O)c1ccc(Nc2nc(=O)c3cccnc3s2)cc1,·,-10%,-1%,·,?,·
COc1ccc(CCn2c(C)cc(C(=O)COC(=O)c3cnccn3)c2C)cc1,2%,5%,·,-4%,·,-1%
COc1cc(/C=C(\C#N)c2nc3ccc(C)cc3[nH]2)cc([N+](=O)[O-])c1O,?,3.8µM*,0%,?,?,15%
CCn1cc(Br)c(C(=O)NN)n1,2%,3%,6%,1%,8%,?
CN=c1scc(C)n1/N=C/c1ccc(O)c(O)c1O,17%,1.5µM*,?,?,-1%,2%
O=S(=O)(O)c1cc(O)c2c(O)c(N=Nc3cccc4ccccc34)c(S(=O)(=O)O)cc2c1,·,·,-20%[7.66 µM],·,-11%[9.22 µM],·
COc1cccc(CNC(=O)CSc2c3c(nc4ccc(Cl)cc24)CCCC3)c1OC,·,4%,·,·,3%,·
CCOc1cc(C2Nc3cccc4cccc(c34)N2)ccc1O,18%,13µM*,-3%,-1%,1%,19%
Cc1[nH]c2ccccc2c1/C=N\NC(=O)CNc1ccc2c(c1)OCO2,-6%,11µM*,1%,0%,-8%,1%
Cc1nn(-c2ccccc2)c(C)c1/C=N/NC(=O)CSc1nnc(SCc2ccc(Cl)cc2)s1,20%,9.5µM*,1%,-10%,0%,13%
CCS(=O)(=O)CCSc1nc2ccccc2o1,-4%,0%,2%,1%,16%,-3%
CCOC(=O)C1=C(CS(=O)(=O)c2c(C)cc(C)cc2C)NC(=O)NC1c1cccc(OC)c1 (stereo not drawn),·,-2%,·,·,-9%,·
Cc1ccc(NC(=O)c2cc(N(C)C)ccc2[P+](=O)O)cc1,2%,19µM*,9%,?,-7%,11%
Cc1ccc(CC(=O)Nc2ccc(C(=O)N3CCCCC3)cc2)cc1,1%,3%,·,-5%,·,7%
O=C(Nc1ccc(NC(=O)c2ccccc2F)cn1)c1ccco1,0.56µM*,1.9µM*,·,?,·,0.32µM*
CCOCCCNc1nc2ccccc2[nH]1,4%,-2%,0%,-1%,24%,-1%
CCOC(=O)C(=O)c1c(-c2ccccc2)nc2ccccn12,12%,-7%,0%,-5%,17%,-1%
N/C(Cc1ccc([N+](=O)[O-])cc1)=N\OC(=O)c1ccco1,-3%,-3%,-2%,0%,·,-1%

# Compound activity as filed in PubChem BioAssay.
